# Measurements as given in PubChem BioAssay (NCI).
# Where “and” joins values, the source holds several entries; their conditions need not be identical. Identical values can stand only once. The panel holds about 83,000 compounds, 20% with a hit somewhere; the sample as a whole holds those more often.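 Values shown are percent growth following 48 h exposure of cells in 96-well plates to a single concentration of compound; below 10 was considered active.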 Calls of active or inactive are those of the source.
# System: TK-10 renal
# Experiment: NCI-60 one-dose screen, 48 h (100 = growth as untreated, 0 = no growth, -100 = all killed)
# Settings: 10 µM unless noted
# Experimental: Growth inhibition of the TK-10 human tumor cell line is measured as a screen for anti-cancer activity. Cells are grown in 96 well plates and exposed to the test compound for 48 hours. Compounds are tested at a single concentration, which is 10^-5 M for most compounds. The reported endpoint is percent growth (GI% or GIPRCNT), where numbers from 0 - 100% represent growth inhibition, and numbers from -100% - 0 represent cell death. For example, a value of 40 represents 60% growth inhibition. A value of 0 means no net growth occurred over the course of the experiment. A value of -40 indicates 40% of cells at the beginning of the experiment died by the end of the experiment. A value of -100 means all cells are dead at the end of the experiment.
# NCI-60 Human Tumor Cell Lines Screen was performed using the standard one-dose NCI protocol, which is described in more detail at https://dtp.cancer.gov/discovery_development/nci-60/default.htm.
# Compounds with GIPRCNT values below 10 were considered active. Activity score was based on GIPRCNT using the following formula: […]
# Score is 0 for GIPRCNT values of 100 or above, 50 for GIPRCNT values of 0, and 100 for GIPRCNT values of -100.
row,Compound,growth
1,CN(C)P1(N(C)C)=NP(N(C)C)(N(C)C)=NP(N(C)C)(N(C)C)=N1,95.3% (inactive)
2,O=C(CCl)NCNC(=O)CCl,105% (inactive)
3,Cc1cccc(N=C2c3cc([N+](=O)[O-])ccc3-c3c2cc([N+](=O)[O-])cc3[N+](=O)[O-])c1,56.1% (inactive)
4,c1cnc2c(c1)ccc1ncccc12,114% (inactive)
5,COC(C)(C)CCC[C@H](C)C/C=C/C(C)=C/C(=O)OC(C)C,96.5% (inactive)
6,CCOc1c(Cl)cc(CNC(C)C(O)c2ccccc2)cc1OC (stereo not given),90.5% (inactive)
7,FC(F)=C(F)c1ccccc1,89.7% (inactive)
8,O=[As]c1ccc(C(=O)c2ccc(Oc3ccccc3)cc2)cc1 (stereo not given),-98.8% (active)
9,Nc1ccc([N+](=O)[O-])c2c1Oc1ccccc1O2,94.4% (inactive)
10,COc1ccc(-c2ccc(OC)c(OC)c2OC)cc1,16.2% (inactive)
11,COP(=S)(OC)Oc1ccc(SC)c(C)c1,124% (inactive)
12,Nc1cccc2c1Oc1ccccc1O2,115% (inactive)
13,CC(C)Nc1ccc(Nc2ccccc2)cc1,45.2% (inactive)
14,CCCCn1cc(C(=O)/C(C#N)=C/c2cc3ccccc3nc2Cl)c2cc(OC)ccc21,101% (inactive)
15,NC(=O)NC(=O)CI,88.6% (inactive)
16,CC(C)OC(=S)[S-].[Au+].c1ccc([PH+](c2ccccc2)c2ccccc2)cc1,-3.22% (active)
17,COc1ccc(CN2CCN(Cc3ccccc3)CC2)c(O)c1,100% (inactive)
18,CC(C)CCC[C@@H](C)[C@H]1CC[C@H]2[C@@H]3CC=C4C[C@@H](OC(=O)Cc5ccc(N(CCCl)CCCl)cc5)CC[C@]4(C)[C@H]3CC[C@]12C,159% (inactive)
19,CN1CC2CCC(C1)C2=O,93% (inactive)
20,CC(=O)[O][Hg][c]1ccccc1,-94.7% (active)

row,Compound,growth
1,COc1ccc(OC)c(/C=C(/C)[N+](=O)[O-])c1,-19.1% (active)
2,N#[N+]c1cnc([O-])[nH]c1=O,92.6% (inactive)
3,CC12CC3OC(=O)C1COC14OC5(C2C1=O)C(O)(CCC1C4CC2OC24CC=CC(=O)C14C)C(=O)OC35C (stereo not given),4.16% [100 µM] (active) and -100% [100 µM] (active)
4,CO[C@@H]([CH2][Hg][S]C#N)[C@@H]([CH2][Hg][S]C#N)OC,133% (inactive)
5,COC[CH2][Hg][C]#[C][Hg][CH2]COC,119% (inactive)
6,CC(=O)N(C)C1=Nc2ccc(Cl)cc2C(c2ccccc2)=[N+]([O-])C1,102% (inactive)
7,OC1(c2ccccc2F)c2ccccc2C2=NCCN21 (stereo not given),90.4% (inactive)
8,O=C(NCc1ccc([N+](=O)[O-])cc1)Nc1ccc(S(=O)(=O)F)cc1,78.1% (inactive)
9,Nc1nc(N)c(-c2ccc(Cl)c(Cl)c2)c(/C=C/c2ccc(S(=O)(=O)F)cc2)n1,86.8% (inactive)
10,O1[As]2O[As]3O[As]1O[As](O2)O3,3.92% (active)
11,O=CC(Br)C(Br)c1ccccc1 (stereo not given),106% (inactive)
12,CCOC(=O)/C(C#N)=C/c1ccc(N(CCCl)CCCl)cc1,91.4% (inactive)
13,O=C(O)CCC1N=C(c2cccc(O)c2)c2ccccc2NC1=O (stereo not given),96.4% [30 µM] (inactive)
14,CNC(C)Cc1ccccc1 (stereo not given) (tested in a mixture with another compound),92.8% (inactive)
15,CC(=O)OC1CCC2(C)C(=CCC3C4CC(CN5CC5)C(=O)C4(C)CCC32)C1 (stereo not given),-12.1% (active)
16,COc1cc2c(cc1OC)CN(C)C(C)C2 (stereo not given),101% (inactive)
17,O=C1NC(=O)C(O)(C2(O)C(=O)NC(=O)NC2=O)C(=O)N1,118% (inactive)
18,CC[C@]12C=CCN3CC[C@@]4(c5ccc(OC)cc5N(C)[C@H]4[C@@](O)(C(=O)OC)[C@@H]1OC(=O)CCCN1CCN(CCCC(=O)O[C@@H]4[C@]5(CC)C=CCN6CC[C@@]7(c8ccc(OC)cc8N(C)[C@H]7[C@@]4(O)C(=O)OC)[C@@H]65)CC1)[C@@H]32,-87.9% (active)
19,CNC(=O)Oc1cc(C(C)C)ccc1Sc1ccc(C(C)C)cc1OC(=O)NC,84.7% (inactive)
20,C[C@]12CC[C@H](OC3OC(O)C(O)C(O)C3O)C=C1CCC1C2CC[C@]2(C)[C@@H](c3ccc(=O)oc3)CC[C@]12O (stereo not given in full),-80.6% (active)
